Experimental findings from PubChem BioAssay (NCI) are described below.

Compounds without any hit were thinned out: in the full panel of roughly 79,000, 15% have a hit. Unmarked numbers belong to inactive results. Activity calls are given as the source filed them. Rule as the data show it: active = growth inhibition above about 70%; inactive = the rest.

Experiment [1] is described as follows: NCI Yeast Anticancer Drug Screen. Data for the rad50 strain (AID 155).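 Also: 0% = growth of vehicle-only cultures of the same strain.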 As to conditions: S. cerevisiae rad50 strain growth inhibition, active compounds read high. Put shortly:
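Vehicle-treated cultures provide the reference for the growth inhibition reported for compound-exposed, repair-deficient yeast.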

A short description of experiment [2]: NCI Yeast Anticancer Drug Screen. Data for the mec2-1 strain (AID 157). Particulars: S. cerevisiae mec2-1 strain, active compounds read high. Put shortly: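 Test agents were screened against the mec2-1 yeast strain, with defined DNA repair or cell cycle alteration. Growth was scored as inhibition against vehicle-only controls.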
The nature of experiment [3]: NCI Yeast Anticancer Drug Screen. Data for the sgs1 mgt1 strain (AID 161).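 Also: 0% = growth of cultures given vehicle only.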 Particulars: S. cerevisiae sgs1 mgt1 strain, active compounds read high. The method, boiled down: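 Mutant yeast exposed to compound; growth scored against vehicle-only wells.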
Experiment [4] is described as follows: NCI Yeast Anticancer Drug Screen. Data for the cln2 rad14 strain (AID 165).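 Also: 0% = growth equal to vehicle treated cultures.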 As to conditions: S. cerevisiae cln2 rad14 strain, active compounds read high. Put shortly:
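Growth of compound-exposed yeast (cln2 rad14 genotype) measured and expressed as inhibition relative to vehicle.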

Experiment [5] can be described thus: NCI Yeast Anticancer Drug Screen. Data for the bub3 strain (AID 167). Particulars: S. cerevisiae bub3 mutant strain, active compounds read high. The method, boiled down: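 Mutant yeast screening strain plus compound; vehicle-treated cultures serve as the 0% inhibition reference.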
Experiment [6] is described as follows: NCI Yeast Anticancer Drug Screen. Data for the mlh1 rad18 strain (AID 175). Particulars: S. cerevisiae mlh1 rad18 strain growth inhibition, active compounds read high. The method, boiled down:
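In this whole-cell yeast screen, a strain with altered DNA damage repair is challenged with compound, and its growth is measured against matched vehicle-treated controls.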

Where [7] appears, read: at 5.0 µM (retest, dose inferred, filed as 0.5).
Setting [8] is: at 50.0 µM (retest, dose inferred, filed as 5.0).

As for `O=C1OC(=O)C2C3CCC(C3=C3CCCCC3)C12` (configuration not stated), the growth inhibition was -2% in experiment [1] (setting [7]); 93% (active) in experiment [1] (setting [8]); 35% in experiment [1] (at 50.0 µM); 7% in experiment [2] (setting [7]); 95% (active) in experiment [2] (setting [8]); 28.2% in experiment [2] (at 50.0 µM). Moreover, the growth inhibition was -1% in experiment [3] (setting [7]); 58% in experiment [3] (setting [8]); 40% in experiment [3] (at 50.0 µM); 5% in experiment [4] (setting [7]); 96% (active) in experiment [4] (setting [8]); -8.55% in experiment [4] (at 50.0 µM). Further, the growth inhibition was 5% in experiment [5] (setting [7]); 95% (active) in experiment [5] (setting [8]); 10.8% in experiment [5] (at 50.0 µM); -1% in experiment [6] (setting [7]); 93% (active) in experiment [6] (setting [8]); 36.8% in experiment [6] (at 50.0 µM).

For `CCCN(CCC)CC(O)c1cc(-c2ccccc2)nc2c(Cl)cc(Cl)cc12` (configuration not stated), the growth inhibition was 3% in experiment [1] (setting [7]); 90% (active) in experiment [1] (setting [8]); 98.3% (active) in experiment [1] (at 50.0 µM); -2% in experiment [2] (setting [7]); 100% (active) in experiment [2] (setting [8]); 98.2% (active) in experiment [2] (at 50.0 µM). Besides, the growth inhibition in experiment [3] (setting [7]) is 2%; in experiment [3] (setting [8]), 81% (active); in experiment [3] (at 50.0 µM) it was 98% (active); in experiment [4] (setting [7]), -5%; in experiment [4] (setting [8]), 99% (active); in experiment [4] (at 50.0 µM), 97.8% (active). The growth inhibition in experiment [5] (setting [7]) is -1%; in experiment [5] (setting [8]), 99% (active); in experiment [5] (at 50.0 µM) it was 98.2% (active); in experiment [6] (setting [7]), -2%; in experiment [6] (setting [8]), 94% (active); in experiment [6] (at 50.0 µM) it was 92.2% (active).

Turning to `CS/C(N)=N/NC(=O)CCC(=O)Nc1cc(Cl)c(Cl)cc1Cl`, the growth inhibition in experiment [1] (setting [7]) is 3%; in experiment [1] (setting [8]) it was 16%; in experiment [1] (at 50.0 µM), 24.7%; in experiment [2] (setting [7]) it was 9%; in experiment [2] (setting [8]), -2%; in experiment [2] (at 50.0 µM), 3%. In addition, the growth inhibition was 6% in experiment [3] (setting [7]); 16% in experiment [3] (setting [8]); -10.2% in experiment [3] (at 50.0 µM); 13% in experiment [4] (setting [7]); 13% in experiment [4] (setting [8]); 15% in experiment [4] (at 50.0 µM). For the same compound, the growth inhibition was 4% in experiment [5] (setting [7]); 4% in experiment [5] (setting [8]); -0.85% in experiment [5] (at 50.0 µM); 5% in experiment [6] (setting [7]); 3% in experiment [6] (setting [8]); 19.5% in experiment [6] (at 50.0 µM).

On to `CCC[CH2][Sn]([CH2]CCC)([O]C(=O)C(OC(C)=O)c1ccccc1)[O]C(=O)C(OC(C)=O)c1ccccc1` (configuration not stated), for which the growth inhibition in experiment [1] (setting [7]) is 52%; in experiment [1] (setting [8]), 98% (active); in experiment [1] (at 50.0 µM) it was 98.5% (active); in experiment [2] (setting [7]) it was 43%; in experiment [2] (setting [8]) it was 98% (active); in experiment [2] (at 50.0 µM) it was 97.8% (active). In addition, the growth inhibition in experiment [3] (setting [7]) is 45%; in experiment [3] (setting [8]), 97% (active); in experiment [3] (at 50.0 µM), 98.5% (active); in experiment [4] (setting [7]), 31%; in experiment [4] (setting [8]), 97% (active); in experiment [4] (at 50.0 µM), 96.4% (active). In addition, the growth inhibition was 71% (active) in experiment [5] (setting [7]); 97% (active) in experiment [5] (setting [8]); 98% (active) in experiment [5] (at 50.0 µM); 60% in experiment [6] (setting [7]); 98% (active) in experiment [6] (setting [8]); 98.5% (active) in experiment [6] (at 50.0 µM).
